Some test systems named below: DU-145 prostate; K-562 leukemia; MALME-3M melanoma; MDA-MB-231 breast; RXF 393 renal; SF-268 CNS; SF-295 CNS; SF-539 CNS; UACC-257 melanoma; M14 melanoma; HCT-15 colon; HT29 colon; SNB-75 CNS; SNB-19 CNS; U251 CNS; PC-3 prostate; SK-MEL-5 melanoma; UACC-62 melanoma; SK-MEL-28 melanoma; LOX IMVI melanoma.
Experiment in all cases: NCI-60 one-dose screen, 48 h (100 = growth as untreated, 0 = no growth, -100 = all killed)
Common to all, as to conditions: 10 µM unless noted

Compounds without any hit were thinned out: in the full panel of roughly 83,000, 20% have a hit.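 Negative percent growth values reflect cell death: -40 means 40% of the cells present at the start died, and -100 means all died.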 Unmarked numbers belong to inactive results. Activity calls are given as the source filed them. How the source made its calls: active means growth percent below 10; inactive means the rest.

Consider `CCOc1c(OC)cc2c(c1O)C(=O)N[C@@H]1[C@@H](O)[C@@H](O)[C@H](O)C[C@@H]21`, for which the growth in the assay with DU-145 prostate was 109%; in the assay with K-562 leukemia, 91.2%; with MALME-3M melanoma, 102%; in the assay on MDA-MB-231 breast, 106%; with RXF 393 renal, 109%; with SF-268 CNS, 102%. Moreover, the growth in the assay with SF-295 CNS is 102%; in the assay with SF-539 CNS, 97.7%; in the assay with UACC-257 melanoma, 100%; in the assay with M14 melanoma, 105%; with HCT-15 colon, 102%; in the assay with HT29 colon, 100%. Moreover, the growth in the assay on SNB-75 CNS was 93.5%; with SNB-19 CNS, 99%; in the assay on U251 CNS it was 96.7%; in the assay with PC-3 prostate it was 100%; in the assay with SK-MEL-5 melanoma, 101%; with UACC-62 melanoma it was 93.1%. The growth with SK-MEL-28 melanoma is 105%.
On to `COc1cccc(C(=O)NNc2nc(Cl)nc(Cl)n2)c1`, for which the growth was 105% in the assay on DU-145 prostate; 96.7% in the assay with K-562 leukemia; 100% in the assay on MALME-3M melanoma; 104% with MDA-MB-231 breast; 109% in the assay on RXF 393 renal; 103% in the assay with SF-268 CNS. The growth in the assay with SF-295 CNS is 101%; in the assay with SF-539 CNS it was 100%; in the assay with UACC-257 melanoma, 102%; in the assay on M14 melanoma, 102%; in the assay on HCT-15 colon it was 98.2%; with HT29 colon, 98.8%. Also, the growth with SNB-75 CNS is 87.4%; with SNB-19 CNS, 93%; in the assay with U251 CNS, 99.2%; in the assay on PC-3 prostate it was 97.4%; in the assay with SK-MEL-5 melanoma it was 96.1%; with UACC-62 melanoma it was 101%. Further, the growth with SK-MEL-28 melanoma is 105%.
Take `C=C(C)[C@@H]1CC[C@]2(COC(C)=O)CC[C@]3(C)[C@H](CC[C@@H]4[C@@]5(C)CCCN(C(C)=O)C(C)(C)[C@@H]5CC[C@]43C)[C@@H]12`: the growth with DU-145 prostate was 59.9%; in the assay with K-562 leukemia, 0.971% (active); with MALME-3M melanoma, 51%; with MDA-MB-231 breast, 45.2%; in the assay on RXF 393 renal, 64.1%; in the assay with SF-268 CNS, 90.9%. In addition, the growth in the assay with SF-295 CNS is 104%; in the assay on SF-539 CNS, 81%; in the assay on UACC-257 melanoma, 60%; in the assay on M14 melanoma, -65.9% (active); with HCT-15 colon, 0.472% (active); in the assay with HT29 colon it was -7.38% (active). In addition, the growth with SNB-75 CNS was 108%; in the assay on SNB-19 CNS, 84.6%; in the assay with U251 CNS, 6.47% (active); with PC-3 prostate, 65.6%; in the assay with SK-MEL-5 melanoma it was 84.6%; in the assay on UACC-62 melanoma, -2.48% (active). For the same compound, in the assay on SK-MEL-28 melanoma, the growth was 96.6%.
For `Oc1c(CN2CCC(N3CCCCC3)CC2)cc(Cc2cc(CN3CCC(N4CCCCC4)CC3)c(O)c3ncccc23)c2cccnc12`, the growth in the assay with DU-145 prostate is 37.1%; in the assay with K-562 leukemia, 5.46% (active); with MALME-3M melanoma it was 15.4%; with MDA-MB-231 breast, 18.3%; in the assay with RXF 393 renal it was 57.5%; in the assay on SF-268 CNS, 27.9%. The growth is 31.1% with SF-295 CNS; -55.4% (active) in the assay with SF-539 CNS; 57.2% in the assay on UACC-257 melanoma; -26% (active) in the assay on M14 melanoma; 20.6% with HCT-15 colon; 16% with HT29 colon. In addition, the growth in the assay on SNB-75 CNS is 54.1%; in the assay with SNB-19 CNS it was 36.6%; with U251 CNS, 24.6%; in the assay with PC-3 prostate, 17.7%; with SK-MEL-5 melanoma it was 34.1%; in the assay with LOX IMVI melanoma, 4.36% (active). In the assay with SK-MEL-28 melanoma, the growth is 31.5%.
Consider `COC1=C(C)C(=O)N2[C@@H]1[C@H](c1ccccc1)OC21C=CC(=O)C=C1`, for which the growth in the assay on DU-145 prostate was 4.7% (active); with K-562 leukemia it was 6.14% (active); in the assay on MALME-3M melanoma, -12.3% (active); in the assay with MDA-MB-231 breast it was 11.9%; in the assay on RXF 393 renal, -69.2% (active); in the assay on SF-268 CNS, 1.71% (active). For the same compound, the growth was 90.3% in the assay on SF-295 CNS; -69% (active) in the assay with SF-539 CNS; -12.8% (active) in the assay with UACC-257 melanoma; -43.8% (active) in the assay on M14 melanoma; -27.3% (active) with HCT-15 colon; -12.6% (active) in the assay on HT29 colon. Moreover, the growth with SNB-75 CNS was 52.7%; in the assay with SNB-19 CNS it was 64.9%; with U251 CNS, 26.2%; with PC-3 prostate it was -5.32% (active); in the assay with SK-MEL-5 melanoma, 33%; with UACC-62 melanoma it was -55.2% (active). The growth in the assay with SK-MEL-28 melanoma was -14.4% (active).
On to `Cc1c(CC(=S)N2CCOCC2)nnn1-c1cccc(C(F)(F)F)c1`, for which the growth in the assay with DU-145 prostate was 111%; with K-562 leukemia, 100%; with MALME-3M melanoma it was 104%; with MDA-MB-231 breast, 107%; in the assay on RXF 393 renal, 108%; in the assay with SF-268 CNS, 97.7%. In addition, the growth is 109% in the assay on SF-295 CNS; 95.1% with SF-539 CNS; 105% with UACC-257 melanoma; 100% with M14 melanoma; 104% in the assay with HCT-15 colon; 101% in the assay on HT29 colon. The growth in the assay with SNB-75 CNS was 92.3%; in the assay with SNB-19 CNS it was 106%; with U251 CNS, 95.4%; in the assay on PC-3 prostate, 99%; with SK-MEL-5 melanoma, 99.8%; with LOX IMVI melanoma it was 98.2%. Further, the growth in the assay with SK-MEL-28 melanoma was 113%.
Take `CCN1C(=O)N(CC)C2C1N=C(SCc1ccc(Cl)cc1)N2/N=C/C=C/c1ccccc1OC` (stereo not drawn): the growth with DU-145 prostate was 90.7%; in the assay with K-562 leukemia, 20.9%; in the assay on MALME-3M melanoma it was 60.9%; in the assay with MDA-MB-231 breast, 75.2%; in the assay with RXF 393 renal it was 49.8%; in the assay with SF-268 CNS, 64.5%. Further, the growth was 57.5% in the assay with SF-295 CNS; 68% in the assay with SF-539 CNS; 42% in the assay with UACC-257 melanoma; 45.5% in the assay with M14 melanoma; 31.4% in the assay on HCT-15 colon; 58.3% with HT29 colon. In addition, the growth in the assay on SNB-75 CNS is 50.1%; in the assay on SNB-19 CNS it was 79.3%; with U251 CNS it was 68.8%; in the assay with PC-3 prostate, 43.7%; in the assay on SK-MEL-5 melanoma, 44.2%; with UACC-62 melanoma, 31.2%. Also, the growth in the assay with SK-MEL-28 melanoma is 70.9%.

The record behind these values is PubChem BioAssay (NCI).
